system: RARa homodimer (NR concentration 270 nM); experiment: PBM binding z-score (relative to random genomic background probes); higher = stronger binding; sequences stand for … in GC…GCGATTGACAGCGTAGAATGAAGG
Summary of the method: (§1)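 The probes on custom Agilent 4×180K protein-binding microarrays were double-stranded, with 34-nt variable regions bearing direct-repeat seeds, single-nucleotide variants, half-site ablations and random human genomic background sequences. Incubation lasted 1 h with ligand-free nuclear receptor dimers in PBS pH 7.4, 2% milk, 0.02% Triton X-100, 1 mM DTT, 0.2 mg/mL BSA and 0.4 mg/ml salmon testes DNA. Antibodies against each partner (one per run) detected bound dimers, and fluorescence scans were regression-normalized. Binding z-scores take the random background probes as reference.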

| Sequence | PBM binding z-score |
| --- | --- |
| ACAGACAGGTGATAAAGGTAACTCAGGCTATCAT | -0.124 |
| CCTACTGGGTCATCAGGTCATTGATATCAACGTT | 1.85 |
| TCATCTAGGTAAAAGGTGAAAGTCGGTGTGGTAA | 1.26 |
| CAGCCTAGGTCAGGCCCAGTATAGGAGGAACGTT | -0.629 |
| AATACAGGGTCATCGTAAGCCAGAGTACGCACAG | 0.623 |
| CCTACTGGGCCACGAACGGTCATTGATTCAGTGA | -0.329 |
| GCGACTTGGGCAAAGCAGGTTACCATAAGGTTGG | -1.35 |
| TCTAGTAGGTTAGTCGGGGCATTCAGCCAACATA | 0.282 |
| AGAACGAGGGCACGCTCAGTTGATAGCAGAGTAG | -0.377 |
| CGTACTAGGTCATTGACAGGACAGTGAATAGTAA | 0.282 |
| ATCGAAAGGTCGAGGTGAGCATAGAGAAAGGGAA | 0.169 |
| TCATATAGGTAAAGGTGCAAGTCGAACGATATGA | 0.796 |
| TCTAGTTGGTCACGGAGGTCACTCACGACGGGTA | 1.05 |
| GCGACTGGGGCATAAGCAGGTTACCATAACTTAA | -0.34 |
| AATACAGGCTCATCGTAGGCCAGAGTACGCACAG | 0.466 |
| CGTACAAGGTCAGCAGGTCAGTGAAAGCGACGTG | 1.11 |
| ACAGACAGGTGAGTGAAGGGAACTCAGCTGGACG | -0.307 |
| CCTACTGGGCCAAAAAGGTCCTTGATGCCGATAA | -0.376 |

system: RARb:RXRa (NR concentration 270 nM, RXRa partner concentration 90 nM); experiment: as above
Summary of the method: as §1

| Sequence | PBM binding z-score |
| --- | --- |
| ATCTCTAGGTGAAGTTCAGTGAAAGATCGATAGA | 1.7 |
| CCGACTGGGGCAGAAAGTTTACCATACCATCCGG | 0.775 |
| ACAGACAGGTGATGAAGGTAACTAAGGCTATCAT | 0.371 |
| GCATGTAGATCAAGGTTAAGAAAGACTAAGCTAA | 0.552 |
| TCTTGTAGATCAACAGGAGGTCAAGAAAGATCGA | 2.84 |
| CTTGCTAGGTCAATGGTCAGCTAAAGCAGCTCGC | 3.79 |
| TCGAGTAGGTTCGTCGGGGCATTCAGCCAACATA | 0.556 |
| ATCTCTGGGTAACAAGTTCAGTGAAAGAGAGGAC | 1.75 |
| TAGCCCAGGTCAGATCGGGCCAGTATACGCTATA | 2.91 |
| TGTCAAAGTTCAATGGTAACGTAAGTATCCACAC | 4.58 |
| CGAACGAGGGCATGAGTTGATAGCAAATGCCGAT | 2.11 |
| CGTCCAAGGTCATAGGAGGTCAGGGAAGACAGAT | 5.31 |
| GCTGCTTGGTCAACTGATGGTCAGCTAAAGCTCG | 1.24 |
| ATCTCTAGGAAACCAAGTTCAGTGAATGCCGAAC | 0.938 |
| CCTGCTAGGTCATGGTCATCTAATCTACAGTATG | 3.76 |
| TAGCCTATGTCATTGGGCCAGTATAGTACGCATC | 0.0995 |
| CGAACTAGGTCAGAACAGGACACTGAAGGATGAT | 2.9 |
| GCTCGGAGGACAAGGTCAGATCTTTGTCCGTAGA | 3.52 |
| AGAATGAGGTTATTACGATCAGGGAATTGCGGTC | 1.42 |
| TCATATACGTAAAAGGTGAAAGTCGGTGTGGTAA | 1.9 |

| Sequence | PBM binding z-score |
| --- | --- |
| CCTAGTGGGCCACGAAAGGTCATTGATTCAGTGA | 3.93 |
| TCTTGTAGTTCAATAGAGGTTAAGAAAGTGCGCT | 2.22 |
| ACAGACAGGTGATAAAGGTAACTCAGGCTATCAT | 0.423 |
| CCTACTGGGTCATCAGGTCATTGATATCAACGTT | 3.9 |
| TCATCTAGGTAAAAGGTGAAAGTCGGTGTGGTAA | 2.15 |
| CAGCCTAGGTCAGGCCCAGTATAGGAGGAACGTT | 3.2 |
| AATACAGGGTCATCGTAAGCCAGAGTACGCACAG | 4.43 |
| CCTACTGGGCCACGAACGGTCATTGATTCAGTGA | 1.42 |
| GCGACTTGGGCAAAGCAGGTTACCATAAGGTTGG | -0.0319 |
| TCTAGTAGGTTAGTCGGGGCATTCAGCCAACATA | 0.996 |
| AGAACGAGGGCACGCTCAGTTGATAGCAGAGTAG | 2.64 |
| CGTACTAGGTCATTGACAGGACAGTGAATAGTAA | 3.67 |
| ATCGAAAGGTCGAGGTGAGCATAGAGAAAGGGAA | 4.27 |
| TCATATAGGTAAAGGTGCAAGTCGAACGATATGA | 0.566 |
| TCTAGTTGGTCACGGAGGTCACTCACGACGGGTA | 3.47 |
| GCGACTGGGGCATAAGCAGGTTACCATAACTTAA | 0.653 |
| AATACAGGCTCATCGTAGGCCAGAGTACGCACAG | -0.11 |
| CGTACAAGGTCAGCAGGTCAGTGAAAGCGACGTG | 5.23 |
| ACAGACAGGTGAGTGAAGGGAACTCAGCTGGACG | 0.438 |
| CCTACTGGGCCAAAAAGGTCCTTGATGCCGATAA | 0.177 |
